Assay results reported in PubChem BioAssay.
Values joined by “and” are separate entries in the source; they are usually repeats but may differ in a detail not shown here. Identical values can stand only once. Values without a mark were called inactive. Active and inactive are the calls of the source.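 Rule for the calls: active = thallium flux through the channel raised or lowered by more than 3 SD from vehicle-only wells, actives on both sides; inactive = the rest.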

Legend:
Experiment in all cases: BK channel mutant inhibitors and activators – cell-based, U2OS BacMam, thallium flux, beta subunits, selectivity assay, profiling panel (AID 1259406);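 note: initial slope of Thallos dye fluorescence rise after thallium is added; log ratio against the mean of 0.3% DMSO vehicle wells on the same plate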
F380Y/beta2Delta = conditions: U2OS BacMam BK variants, at 30 µM
F380Y/beta4 = conditions: U2OS BacMam BK variants, at 30 µM
[1] = target: Calcium-activated potassium channel subunit alpha-1 (Homo sapiens) + Leucine-rich repeat-containing protein 26 (Homo sapiens) (UniProt Q12791+Q2I0M4); conditions: U2OS BacMam BK variants, F380Y/Slo1WT/gamma1, at 30 µM
Calcium-activated potassium channel subunit alpha-1 (Homo sapiens) + Leucine-rich repeat-containing protein 26 (Homo sapiens), sequence (Q2I0M4 whole entry, looked up, one chain of several): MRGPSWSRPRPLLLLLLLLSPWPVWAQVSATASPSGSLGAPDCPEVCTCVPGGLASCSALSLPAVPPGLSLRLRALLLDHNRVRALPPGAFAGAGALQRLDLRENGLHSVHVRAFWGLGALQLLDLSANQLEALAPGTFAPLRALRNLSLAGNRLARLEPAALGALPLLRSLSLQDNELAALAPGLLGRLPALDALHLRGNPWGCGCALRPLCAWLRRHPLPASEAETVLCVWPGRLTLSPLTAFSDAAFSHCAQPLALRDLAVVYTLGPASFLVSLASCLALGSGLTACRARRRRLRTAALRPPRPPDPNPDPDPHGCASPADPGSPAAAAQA

R275C = conditions: U2OS BacMam BK variants, at 30 µM
R275C/beta1 = conditions: U2OS BacMam BK variants, at 30 µM
R275C/beta2Delta = conditions: U2OS BacMam BK variants, at 30 µM
R275C/beta4 = conditions: U2OS BacMam BK variants, at 30 µM
R275C/Slo1WT/beta2 = conditions: U2OS BacMam BK variants, at 30 µM

Structure (SMILES)	log fold change Tl+ flux (F380Y/beta2Delta)	log fold change Tl+ flux (F380Y/beta4)	log fold change Tl+ flux [1]	log fold change Tl+ flux (R275C)	log fold change Tl+ flux (R275C/beta1)	log fold change Tl+ flux (R275C/beta2Delta)	log fold change Tl+ flux (R275C/beta4)	log fold change Tl+ flux (R275C/Slo1WT/beta2)
CN(C)CC/C=C1/c2ccccc2COc2ccc(CC(=O)O)cc21	0.053	0.0784	0.00396	-0.0501	0.0368	0.00503	0.0335	0.0239
CC(C)(O)c1ccccc1CC[C@@H](SCC1(CC(=O)O)CC1)c1cccc(/C=C/c2ccc3ccc(Cl)cc3n2)c1	0.312 (active)	0.64 (active)	0.354 (active)	0.131 (active)	0.782 (active)	0.293 (active)	0.977 (active)	0.13 (active)
c1cnc(N2CCN(Cc3ccc4c(c3)OCO4)CC2)nc1	-0.0184	–	0.0386	-0.0353	0.0391	-0.006	–	–
CN(Cc1cnc2nc(N)nc(N)c2n1)c1ccc(C(=O)N[C@@H](CCC(=O)O)C(=O)O)cc1	-0.018	–	0.0152	0.0652	-0.0323	0.0014	–	–
COc1ccc(C(=O)NCc2ccc(OCCN(C)C)cc2)cc1OC	-0.0465	-0.0244	-0.0979 (active)	-0.0872	-0.00904	-0.0505	0.0059	0.00939
C#C[C@]1(O)CC[C@H]2[C@@H]3CCc4cc(O)ccc4[C@H]3CC[C@@]21C	-0.0272	–	0.0947 (active)	-0.0326	0.0956	0.155 (active)	–	–
CC1CCN(CCCC(=O)c2ccc(F)cc2)CC1	0.0189	–	0.000816	0.0359	-0.0458	0.0277	–	–
CC(C)(C)C(O)/C=C/c1ccc2c(c1)OCO2 (stereo not given)	-0.034	0.0193	0.00833	-0.0106	0.0195	-0.0731	-0.0258	-0.0107
CC(=O)O[C@H]1C[C@@H]2CC[C@@H]3[C@H](CC[C@@]4(C)[C@H]3C[C@H]([N+]3(C)CCCCC3)[C@@H]4OC(C)=O)[C@@]2(C)C[C@@H]1N1CCCCC1	0.00769	0.00267	-0.00222	-0.114 (active)	0.00114	-0.0355	0.018	0.0408
Cc1nccn1CC1CCc2c(c3ccccc3n2C)C1=O (stereo not given)	-0.00534 and 0.0144	0.0398 and -0.017	-0.0199 and 0.0181	-0.0259 and 0.0252	-0.00728 and 0.00537	-0.00652 and 0.0192	-0.00238 and 0.0058	0.0288 and 0.00389
CC(C)[C@H](N)C(=O)OCCOCn1cnc2c(=O)[nH]c(N)nc21	-0.00659	-0.0146	0.0174	-0.11	0.0176	0.0029	0.0146	-0.011
COc1ccc(CC2c3cc(OC)c(OC)cc3CC[N+]2(C)CCC(=O)OCCCCCOC(=O)CC[N+]2(C)CCc3cc(OC)c(OC)cc3C2Cc2ccc(OC)c(OC)c2)cc1OC (stereo not given)	-0.00992	–	-0.0136	-0.0147	0.0284	-0.0198	–	–
Nc1nc(F)nc2c1ncn2[C@@H]1O[C@H](CO)[C@@H](O)[C@@H]1O	0.0109	-0.0895	-0.000905	-0.0205	-0.0181	-0.00769	-0.0294	-0.0303
CN1CCC(=C2c3ccccc3CCc3sccc32)CC1	-0.0147	–	0.0222	-0.0315	0.0886	0.0371	–	–
CC(C(=O)O)c1ccc(CC2CCCC2=O)cc1 (stereo not given)	-0.0349	-0.0649	-0.0398	-0.0259	0.00328	0.0267	-0.000172	0.00782
COc1ccccc1OCC(O)CN1CCN(CC(=O)Nc2c(C)cccc2C)CC1 (stereo not given)	0.0304	-0.01	-0.0153	-0.0477	0.0435	0.00123	0.0205	0.0142
CC(C)(C(=O)c1cccnc1)c1cccnc1	-0.0492	-0.00737	-0.0176	-0.0634	0.0377	-0.0241	0.0328	0.0667
CN(C)CC[C@@H](c1ccc(Cl)cc1)c1ccccn1	0.0413	0.0471	-0.00445	-0.0353	0.0461	0.00905	0.0349	0.0166
CNS(=O)(=O)Cc1ccc2[nH]cc(CCN(C)C)c2c1	0.0184	0.00469	-0.0149	0.0314	-0.0158	0.00098	-0.0449	0.0327
CCC(=O)O[C@]1(C(=O)SCF)[C@H](C)C[C@H]2[C@@H]3C[C@H](F)C4=CC(=O)C=C[C@]4(C)[C@@]3(F)[C@@H](O)C[C@@]21C	0.0505	0.0435	0.0105	-0.00436	-0.000971	0.027	0.00493	0.0478
Cc1c(O)cccc1C(=O)N[C@@H](CSc1ccccc1)[C@H](O)CN1C[C@H]2CCCC[C@H]2C[C@H]1C(=O)NC(C)(C)C	-0.0274	0.0671	0.0165	-0.105	0.237 (active)	-0.0795	-0.0349	-0.0218
